Reference: PubChem BioAssay AID1159580 (chemical genetic matrix, 2015)
Among all 5,500 compounds or so, about 2,000 (36%) were called active. Another 18% or so got no clear call; they are omitted. No stated cut-off is given here; in the data, active means normalized growth mostly below about 0.91 (no sharp cut-off); inconclusive means no clear call, values can overlap the other calls; inactive means mostly above about 0.92. This is one part of the list.

Assay: chemical genetic growth profiling, strain panel (AID 1159580);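 further: tested at 20 µM; growth read once vehicle control cultures reached saturation at 30 °C; 1 = growth at the plate median or of vehicle wells; lower values mean less growth of the strain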
Settings: S. cerevisiae deletion strains, growth OD
[1] = locus YHR030C, strain SLT2, active compounds read low
[2] = locus YHR079C, strain IRE1, active compounds read low
[3] = locus YJL095W, strain BCK1, active compounds read low
[4] = locus YJR066W, strain TOR1, active compounds read low
[5] = locus YLR113W, strain HOG1, active compounds read low
[6] = locus YNL183C, strain NPR1, active compounds read low
[7] = locus YOR231W, strain MKK1, active compounds read low
[8] = locus YPL256C, strain CLN2, active compounds read low

Measured: normalized growth

COc1ccc2c(=O)c(-c3ccc(O)cc3)coc2c1
inactive: [1] 0.966 | [2] 0.939 | [3] 0.962 | [4] 0.918 | [5] 0.955 | [6] 0.918 | [7] 0.942 | [8] 0.925

COc1ccc(-c2coc3cc(O)ccc3c2=O)c(O)c1O
active: locus YAL021C, strain ccr4, active compounds read low 0.817 | locus YAL026C, strain drs2, active compounds read low 0.818 | locus YAL030W, strain snc1, active compounds read low 0.874 | locus YBL061C, strain skt5, active compounds read low 0.825 | locus YBR023C, strain chs3, active compounds read low 0.877 | locus YBR231C, strain swc5, active compounds read low 0.837 | locus YBR279W, strain paf1, active compounds read low 0.893 | locus YCL011C, strain gbp2, active compounds read low 0.898 | locus YDR069C, strain doa4, active compounds read low 0.762 | locus YDR297W, strain sur2, active compounds read low 0.898 | locus YDR334W, strain swr1, active compounds read low 0.872 | locus YER015W, strain faa2, active compounds read low 0.737 | locus YFR010W, strain ubp6, active compounds read low 0.873 | locus YGL173C, strain kem1, active compounds read low 0.671 | locus YGL253W, strain hxk2, active compounds read low 0.881 | locus YHR027C, strain rpn1, active compounds read low 0.669 | locus YHR142W, strain chs7, active compounds read low 0.86 | locus YJL164C, strain tpk1, active compounds read low 0.863 | locus YJL166W, strain qcr8, active compounds read low 0.817 | locus YKL160W, strain elf1, active compounds read low 0.902 | locus YLR262C, strain YPT6 (second series), active compounds read low 0.743 | locus YLR342W, strain FKS1, active compounds read low 0.753 | locus YLR357W, strain rsc2, active compounds read low 0.749 | locus YMR058W, strain fet3, active compounds read low 0.333 | locus YNL209W, strain ssb2, active compounds read low 0.633 | locus YOR083W, strain WHI5, active compounds read low 0.866 | locus YOR106W, strain vam3, active compounds read low 0.542 | locus YOR265W, strain rbl2, active compounds read low 0.918 | locus YPL051W, strain arl3, active compounds read low 0.686 | locus YPL106C, strain sse1, active compounds read low 0.813
inactive: locus YBR009C, strain hhf1, active compounds read low 0.955 | locus YBR171W, strain sec66, active compounds read low 0.984 | locus YCL016C, strain dcc1, active compounds read low 0.94 | locus YCL061C, strain MRC1, active compounds read low 0.925 | locus YCL069W, strain vba3, active compounds read low 0.979 | locus YCR088W, strain abp1, active compounds read low 0.971 | locus YDL005C, strain med2, active compounds read low 0.979 | locus YDL040C, strain nat1, active compounds read low 0.999 | locus YDR001C, strain nth1, active compounds read low 0.976 | locus YDR137W, strain rgp1, active compounds read low 1.06 | locus YDR159W, strain sac3, active compounds read low 1.05 | locus YDR195W, strain ref2 0.992 | locus YDR335W, strain msn5, active compounds read low 0.948 | locus YDR392W, strain spt3, active compounds read low 0.869 | locus YEL003W, strain gim4, active compounds read low 0.977 | locus YEL037C, strain rad23, active compounds read low 0.969 | locus YEL061C, strain CIN8 (second series), active compounds read low 0.963 | locus YER016W, strain bim1, active compounds read low 0.94 | locus YER111C, strain swi4, active compounds read low 0.933 | locus YER155C, strain BEM2 (second series), active compounds read low 0.944 | locus YGL167C, strain pmr1, active compounds read low 0.979 | locus YGL227W, strain vid30, active compounds read low 0.989 | locus YGL240W, strain doc1, active compounds read low 0.964 | locus YHR013C, strain ard1, active compounds read low 0.861 | [1] 1.02 | [2] 1.02 | locus YJL092W, strain hpr5, active compounds read low 0.975 | locus YJL095W, strain BCK1 (second series), active compounds read low 0.952 | [3] 1.01 | locus YJL115W, strain asf1, active compounds read low 0.968 | locus YJL129C, strain trk1, active compounds read low 1.03 | locus YJL154C, strain vps35, active compounds read low 0.988 | [4] 0.927 | locus YKR026C, strain gcn3, active compounds read low 0.995 | locus YKR091W, strain srl3, active compounds read low 0.991 | locus YLL001W, strain dnm1, active compounds read low 0.971 | locus YLL026W, active compounds read low 0.98 | locus YLL041C, strain sdh2, active compounds read low 0.968 | locus YLR027C, strain aat2, active compounds read low 0.93 | [5] 1.01 | locus YLR221C, strain rsa3, active compounds read low 0.92 | locus YLR258W, strain gsy2, active compounds read low 0.947 | locus YLR320W, strain mms22, active compounds read low 0.905 | locus YLR370C, strain arc18, active compounds read low 0.916 | locus YLR384C, strain iki3, active compounds read low 0.998 | locus YML120C, strain ndi1, active compounds read low 1 | locus YMR125W, strain sto1, active compounds read low 1.01 | locus YMR129W, active compounds read low 0.967 | locus YMR205C, strain PFK2, active compounds read low 0.971 | locus YMR231W, strain pep5, active compounds read low 0.937 | locus YNL071W, strain lat1, active compounds read low 0.955 | [6] 0.965 | locus YNL248C, strain rpa49, active compounds read low 0.939 | locus YNL322C, strain KRE1 (second series), active compounds read low 0.974 | locus YNR049C, strain mso1, active compounds read low 0.982 | locus YOR001W, strain rrp6, active compounds read low 0.988 | locus YOR070C, strain gyp1, active compounds read low 0.943 | locus YOR080W, strain dia2, active compounds read low 0.986 | [7] 1.04 | locus YOR270C, strain vph1, active compounds read low 0.96 | locus YOR290C, strain snf2, active compounds read low 0.961 | locus YPL078C, strain atp4, active compounds read low 0.991 | locus YPL240C, strain hsp82, active compounds read low 0.975 | [8] 1.02
